PubChem BioAssay (EPA / NIEHS)
Inconclusive results are not listed. Active and inactive are the calls of the source. Rule for the calls, unless noted: active = hit-call score of the fitted dose curve at least 0.9, where 1 is the maximum; inactive = score below 0.9.

Key:
[1] = CCTE_Mundy_HCI_Cortical_Synap_Neur_Matur_BPCount: CCTE's Synaptogenesis and Neurite Maturation Assay in rat cortical cells for Branch Point Count, Mundy Lab (AID 2284211)
How it was run: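 In this multiplexed morphology assay, cortical cells from rat receive chemicals at DIV 7 and are fixed at DIV 12, then immunostained and imaged; branch points are counted, with DMSO as baseline.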

[2] = CCTE_Mundy_HCI_Cortical_NOG_NeuriteCount: CCTE's Neurite Outgrowth Assay in rat cortical cells for Neurite Count, Mundy Lab (AID 2284212);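 note: cells fixed about two days after chemical exposure began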
How it was run: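 Rat cortical primary cells; compound added 2 h post-plating, 1/10 dilution of working solution. Anti-betaIII-tubulin/AF488 ICC; ArrayScan neurite count vs DMSO.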

[3] = CCTE_Mundy_HCI_Cortical_Synap_Neur_Matur_NeuriteLength: CCTE's Synaptogenesis and Neurite Maturation Assay in rat cortical cells for Neurite Length, Mundy Lab (AID 2284214)
How it was run: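 DMSO-normalised neurite length, from high-content imaging of anti-MAP2-stained rat cortical cells fixed at DIV 12. Glia were suppressed with AraC (DIV 5) before chemical exposure from DIV 7.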

[4] = CCTE_Mundy_HCI_Cortical_Synap_Neur_Matur_NeuriteSpotCountPerNeuron: CCTE's Synaptogenesis and Neurite Maturation Assay in rat cortical cells for Neurite Spot Count per Neuron Count, Mundy Lab (AID 2284215)
How it was run: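 Synapse density is scored as synaptophysin spots along neurites per neuron in fixed rat cortical neurons, measured at DIV 12 after chemical dosing at DIV 7. DMSO is the negative control and activity baseline.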

[5] = CCTE_Mundy_HCI_Cortical_Synap_Neur_Matur_SynapseCount: CCTE's Synaptogenesis and Neurite Maturation Assay in rat cortical cells for Synapse Count, Mundy Lab (AID 2284218)
How it was run: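 Endpoint: synapses/neuron by HCI (synaptophysin puncta on MAP2-labelled neurites, Hoechst nuclei). Rat primary cortical cells, AraC DIV 5, dosed DIV 7, fixed DIV 12; DMSO negative control.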

[6] = CCTE_Mundy_HCI_Cortical_Synap_Neur_Matur_NeuriteCount: CCTE's Synaptogenesis and Neurite Maturation Assay in rat cortical cells for Neurite Count, Mundy Lab (AID 2284222);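 note: exposure from day 7 to day 12 in vitro with readout at day 12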
How it was run: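 Rat primary cortical cells; AraC added at DIV 5, chemicals dosed with media change at DIV 7 through DIV 12. MAP2/synaptophysin/Hoechst immunostaining, high-content imaging of neurite number; fitted relative to DMSO.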

[7] = CCTE_Mundy_HCI_Cortical_Synap_Neur_Matur_CellBodySpotCount: CCTE's Synaptogenesis and Neurite Maturation Assay in rat cortical cells for Cell Body Spot Count, Mundy Lab (AID 2284223)
How it was run: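 Synapse number at neuronal cell bodies was quantified as synaptophysin puncta per neuron in rat cortical cultures exposed from DIV 7 to DIV 12. Values were normalised to DMSO.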

[8] = UKN2_HCS_IMR90_cell_viability: Viability Assessment in the University of Konstanz (UKN) Leist Lab Neural Crest Cell Migration Assay in human induced IMR90 Pluripotent Stem Cells (UKN2) (AID 2284233);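 note: viability of neural crest cells differentiated from IMR90 iPSC measured by calcein-AM fluorescence imaging; cells exposed to compound for 24 h after a 24 h migration phase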
How it was run: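 cMINC format, iPSC-derived neural crest (IMR90); 24 h migration (EGF/FGF, N2-S), then 24 h toxicant. Calcein-AM/H-33342 stain 30 min; fluorescence intensity by HCS; DMSO-normalised, bidirectional fitting.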

[9] = CCTE_Mundy_HCI_Cortical_NOG_NeuronCount: CCTE's Neurite Outgrowth Assay in rat cortical cells for Neuron Count, Mundy Lab (AID 2284236; active = hit-call score of the fitted dose curve at least 0.9, where 1 is the maximum;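 note: neurons counted by imaging betaIII-tubulin and Hoechst stained cortical cells; cells exposed to compound for about 48 hours before fixation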)
How it was run: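 Read-out: neuron number by high-content imaging of betaIII-tubulin (Alexa Fluor-488) and Hoechst-labelled rat primary cortical cells.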

[10] = CCTE_Mundy_HCI_Cortical_NOG_BPCount: CCTE's Neurite Outgrowth Assay in rat cortical cells for Branch Point Count, Mundy Lab (AID 2284237)
How it was run: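 Measured 50.33 h after dosing, this morphology endpoint uses rat primary cortical cultures labelled for betaIII-tubulin. Branch points are quantified by high-content imaging, with DMSO as negative control and baseline.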

[11] = CCTE_Mundy_HCI_hNP1_Casp3_7: CCTE's Caspase-Glo 3/7 Assay in human neuroprogenitor cells for Apoptosis, Mundy Lab (AID 2284240)
How it was run: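 Neuroepithelial-lineage stem cells from WA09 embryonic cells were treated with chemicals after 40–44 h of culture. Twenty-four hours later, caspase-3/7 activation was detected luminescently after a 30 min room-temperature reagent step, with DMSO as baseline.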

[12] = CCTE_Mundy_HCI_Cortical_Synap_Neur_Matur_NeuronCount: CCTE's Synaptogenesis and Neurite Maturation Assay in rat cortical cells for Neuron Count, Mundy Lab (AID 2284242; active = hit-call score of the fitted dose curve at least 0.9, where 1 is the maximum)
How it was run: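 Measured at DIV 12: fluorescently labelled neurons (Hoechst nuclei, MAP2) in rat primary cortical cultures, counted by high-content imaging. AraC suppressed glia from DIV 5; DMSO served as negative control.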

[13] = IUF_NPC2c_oligodendrocyte_migration_120hr: Leibniz Research Institute for Environmental Medicine (IUF) 120-hour Neural Progenitor Cell Migration Assay for Oligodendrocyte Migration (NPC2c) (AID 2284297);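 note: O4-positive oligodendrocyte migration distance divided by radial glia migration distance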
How it was run: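 Primary hNPC spheres migrating on extracellular matrix, exposed five days to a 7-point dilution series with solvent control. Oligodendrocyte migration was scored by high-content imaging of O4 immunostaining and expressed relative to radial glia distance.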

[14] = IUF_NPC2a_radial_glia_migration_120hr: Leibniz Research Institute for Environmental Medicine (IUF) 120-hour Neural Progenitor Cell Migration Assay for Radial Glia Migration (NPC2a) (AID 2284298)
How it was run: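 In this multiplexed test, fetal hNPC spheres migrate radially on poly-D-lysine/laminin in N2 medium (37C, 5% CO2, pH 7.2-7.6) under continuous compound exposure over five days. Migration is scored at 120 h from automated Hoechst nuclear imaging.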

[15] = IUF_NPC2a_radial_glia_migration_72hr: Leibniz Research Institute for Environmental Medicine (IUF) 72-hour Neural Progenitor Cell Migration Assay for Radial Glia Migration (NPC2a) (AID 2284299)
How it was run: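 Spheres of human primary neural progenitors migrate on poly-D-lysine/laminin under compound exposure at 37C, 5% CO2. The 72 h radial glia migration distance comes from brightfield images, measured manually.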

[16] = IUF_NPC2b_neuronal_migration_120hr: Leibniz Research Institute for Environmental Medicine (IUF) 120-hour Neural Progenitor Cell Migration Assay for Neuron Migration (NPC2b) (AID 2284300)
How it was run: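 Neurons identified by TUBB3 immunostaining and Hoechst nuclei; migration distance measured automatically on fixed wells at 120 h, normalized to glia migration. Exposure spanned five days of differentiation in N2 medium, seven test concentrations.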

[17] = IUF_NPC3_neuronal_differentiation_120hr: Leibniz Research Institute for Environmental Medicine (IUF) 120-hour Neuronal Differentiation Assay (NPC3) (AID 2284301)
How it was run: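 Neuronal differentiation of primary human neural progenitors measured by high-content imaging: percent TUBB3+ of Hoechst+ nuclei within migrated area at 120 h, seven-point serial dilution plus solvent control, gain or loss relative to DMSO.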

[18] = IUF_NPC4_neurite_length_120hr: Leibniz Research Institute for Environmental Medicine (IUF) 120-hour Neuronal Morphology Assay for Neurite Length (NPC4) (AID 2284302)
How it was run: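 Neurons from differentiating human fetal neural progenitor spheres are scored for average neurite length after five days of compound exposure. Fitting uses DMSO as negative control.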

[19] = IUF_NPC5_oligodendrocyte_differentiation_120hr: Leibniz Research Institute for Environmental Medicine (IUF) 120-hour Oligodendrocyte Differentiation Assay (NPC5) (AID 2284304; active = hit-call score of the fitted dose curve at least 0.9, where 1 is the maximum;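 note: primary human fetal neural progenitor spheres plated to migrate and differentiate; share of O4-positive cells among Hoechst nuclei found by CNN image analysis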)
How it was run: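 Human primary NPC neurospheres migrating and differentiating on laminin for 120 h under continuous compound exposure (serial dilution, solvent control). Endpoint: percent O4+ oligodendrocytes among Hoechst nuclei, detected by CNN image analysis, with DMSO as negative control.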

[20] = IUF_NPC2-5_cytotoxicity_72hr: Cytotoxicity Assessment at 72 hours in the Leibniz Research Institute for Environmental Medicine (IUF) Neural Progenitor Cell Migration and Differentiation Assay for Cytotoxicity (NPC2-5) (AID 2284306; active = hit-call score of the fitted dose curve at least 0.9, where 1 is the maximum;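 note: LDH release into supernatant measured by resorufin fluorescence marking membrane damage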)
How it was run: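 Primary human neural progenitor spheres migrate and differentiate on laminin. Compound is present from the start of differentiation, with DMSO kept at or below 0.1%. At 72 h, supernatant LDH is quantified fluorometrically, with values fitted in the positive direction.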

[21] = IUF_NPC2-5_cell_number_120hr: Cell Number Assessment at 120 hours in the Leibniz Research Institute for Environmental Medicine (IUF) Neural Progenitor Cell Migration and Differentiation Assay (NPC2-5) (AID 2284308);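 note: count of Hoechst-stained nuclei in migration zone around plated human neural progenitor spheres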
How it was run: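 Cell number is taken as all Hoechst-positive nuclei detected in the area into which cells migrate out of the sphere, scored at 120 h and referenced to DMSO solvent control, which was kept at no more than 0.1%.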

[22] = IUF_NPC2-5_viability_120hr: Viability Assessment at 120 hours in the Leibniz Research Institute for Environmental Medicine (IUF) Neural Progenitor Cell Migration and Differentiation Assay (NPC2-5) (AID 2284312)
How it was run: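 Human fetal (GW 16-19) neural progenitor spheres of 0.3 mm were plated on poly-D-lysine/laminin in N2 differentiation medium and exposed from day 0 for 120 h, with half-medium refresh at day 3. Viability was read as alamar blue resazurin-to-resorufin fluorescence against DMSO.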

[23] = CCTE_Mundy_HCI_iCellGluta_NOG_NeuronCount: CCTE's Neurite Outgrowth Assay in iCellGluta cells for Neuron Count, Mundy Lab (AID 2284340; active = hit-call score of the fitted dose curve at least 0.9, where 1 is the maximum;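 note: cells fixed about 48 h after compound addition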)
How it was run: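 Neuron count read by automated high-content imaging of Hoechst 33342 and betaIII-tubulin/Alexa Fluor-488 labelling in human iPSC glutamatergic neurons. Activity fitted relative to DMSO.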

Measured: outcome

CCc1ccccc1
inactive: all assays above
